The results in this text go back to PubChem BioAssay AID2315 (National Center for Advancing Translational Sciences (NCATS), 2010).

The term inhibition denotes the relative decrease from the control value, in per cent.

Each structure is given as a SMILES string. Out of some 290,000 compounds screened, about 27,000 (9.3%) were called active. No stated cut-off is given here; in the data, active means inhibition mostly above about 28% (no sharp cut-off); inactive means mostly below about 43%. Many of the other results were omitted from the sample, so actives are more common in it than they were.

A short description of the experiment: A qHTS for Small Molecule Inhibitors of Shiga Toxin. Further: 0% is about no effect. The following applies: Vero cells, Shiga toxin protein synthesis inhibition reporter; at 38.7 µM, stronger effect = higher value.
Take `S=C(NCc1ccco1)NCc1ccccc1Cl`: the inhibition was 12.9% (inactive).
As for `COCCCNC(=S)NNC(=O)C(O)(c1ccccc1)c1ccccc1`, the inhibition is -12.4% (inactive).
`CCC(C)C(NC(=O)C1CCC(=O)N1C(=O)OCc1ccccc1)C(=O)NC(C(=O)N1CCCC1C(N)=O)C(C)CC` (stereo unspecified): the inhibition is -2.25% (inactive).
The value for `Cn1c(SCc2nc3ccccc3s2)nnc1-c1ccc2c(c1)OCO2` was 59% (active); that for `COc1ccc(-c2nc(N)ncc2-c2ccc(Cl)cc2)c(O)c1` was 8.54% (inactive).
Regarding `CCOC(=O)N1CCN(C(=O)C(=O)Nc2sc3c(c2C#N)CC(C)(C)OC3)CC1`, the inhibition is -6.06% (inactive).
With `O=C(Nc1c2c(nn1-c1ccccc1)CS(=O)(=O)C2)C1CCCC1` the figure was -3.43% (inactive); with `Cc1cc(C)c2c(Cn3ccnc3)cc(=O)oc2c1`, -6.18% (inactive); with `COc1cccc(/C=N/Nc2ccc(Cl)nn2)c1`, 25.9% (inactive).
With `CN(C)Cc1c(O)ccc2c(=O)c(-c3ccccc3Cl)coc12` the figure was 2.96% (inactive).
As for `O=[N+]([O-])c1cc(Br)c(O)c(/C=N/Nc2nc3ccccc3s2)c1`, the inhibition is 30.3% (inactive).
Turning to `Cc1ccc(-c2noc(CN3CCN(Cc4ccccc4)CC3)n2)cc1`, the inhibition is 41.3% (inactive).
With `CCn1c(=O)c2ccccc2n(CC(=O)N2CCCc3ccccc32)c1=O`, the inhibition was -12.6% (inactive).
As to `COC(=O)c1cnc(Nc2cc(C)ccc2OC)c2ccccc12`, the inhibition was -8.41% (inactive).
`Cc1cc(=O)[nH]c(N/N=C/c2ccc3c(c2)OCCO3)n1`: the inhibition was 44.5% (active).
With `CCOc1ccc(N(CC(=O)NCC2CCCO2)S(=O)(=O)c2ccc(C)cc2)cc1` (stereo unspecified), the inhibition was -4.82% (inactive).
In the case of `COc1ccc(-n2nc(C(=O)NCC(=O)N3CCC(C(N)=O)CC3)c3ccccc3c2=O)cc1OC`, the inhibition was -12.3% (inactive).
With `CCSc1ccccc1C(=O)Nc1ccc2c(c1)OCO2` the figure was 45.1% (inactive).
With `Cc1cc(Cl)ccc1NC(=S)N1CCC(C(N)=O)(N2CCCCC2)CC1` the figure was -10.1% (inactive).
With `Cc1ccc(/C=N/NC(=O)CSc2nc3ccccc3o2)cc1` the figure was 83.9% (active).
With `CCOC(=O)NC(=O)/C(C#N)=C\c1ccccc1`, the inhibition is -2.62% (inactive).
The value for `CCOc1ccc(S(=O)(=O)NCCCn2ccnc2)cc1NC(C)=O` was -15.3% (inactive).
Take `COc1ccc(C2CC(c3cccs3)=Nc3ccccc3S2)cc1OC` (stereo unspecified): the inhibition was 41.1% (active).
Take `CC(C)C(=O)Nc1c(C(=O)c2ccc(F)cc2)oc2ccccc12`: the inhibition is -3.91% (inactive).
In the case of `CN(Cc1nc2ccc(F)cc2[nH]1)Cc1nc(CC2CC2)no1`, the inhibition was 48% (active).
The value for `C=CCC1=C/C(=C\c2c(N)n3nc(CC(=O)N4CCOCC4)sc3nc2=O)C=C(OC)C1=O` was -1.44% (inactive); that for `CCc1ccc(S(=O)(=O)N/N=C\c2ccc([N+](=O)[O-])o2)cc1` was 9.6% (inactive); that for `O=S(=O)(NCC1CN(S(=O)(=O)c2ccc3c(c2)OCCO3)C1)c1c(F)cccc1F` was -12.4% (inactive).
Take `O=S(=O)(NC1CCCCC1N1CCC(O)CC1)c1ccc(Cl)cc1` (stereo unspecified): the inhibition is -13.2% (inactive).
With `COc1cccc2c(C)c(C(=O)O)[nH]c12` the figure was -35.1% (active); with `COc1ccc(/C=N/NC(=O)C2CC2)c(OC)c1OC`, -1.72% (inactive); with `CC(C)N1CCc2c(sc(NC(=O)Cc3ccccc3)c2C#N)C1`, 2.11% (inactive).
As to `CCn1ccnc1CN(C)C(=O)c1cc(COc2ccc(Cl)cc2OC)on1`, the inhibition is 49.5% (active).
With `COc1ccc(CCN2CC(C(=O)NCCN3CCNC3=O)CCC2=O)cc1` (stereo unspecified) the figure was 1.29% (inactive); with `COc1ccc(S(=O)(=O)n2cnc3ccccc32)c(C)c1`, -9.95% (inactive).
On to `CS(=O)(=O)N1CCc2nc(-c3ccccc3)sc2C1`, for which the inhibition is 99.9% (active).
Regarding `CC1=CCC2C(=O)N(c3cccc(C(=O)NC(C)c4ccccc4)c3)C(=O)C2C1` (stereo unspecified), the inhibition is -6.84% (inactive).
The value for `COc1ccccc1/C=C1\SC(=O)N(CCC(=O)N(C)C2CCS(=O)(=O)C2)C1=O` (stereo unspecified) was 18.1% (inactive); that for `CC(=O)N1c2ccc(S(=O)(=O)N3CCC(C(=O)NC4CCCCC4C)CC3)cc2CC1C` (stereo unspecified) was -11.2% (inactive).
With `COc1ccc(NC(=O)C2CCN(S(=O)(=O)c3ccc4[nH]c(=O)oc4c3)CC2)c(OC)c1`, the inhibition was -2.15% (inactive).
The value for `CC(=O)C(C)n1cnc2scc(-c3ccc(C)cc3)c2c1=O` (stereo unspecified) was -5.64% (inactive); that for `COc1ccc(NCCc2ccccn2)cc1` was 85% (active); that for `COc1cc(C(=O)NC2CCN(Cc3ccccc3)CC2)cc(Cl)c1OC(C)C` was 2.17% (inactive).
Consider `COc1c(Cl)cc(C(=O)Nc2ccc(Cl)cn2)cc1Cl`, for which the inhibition is 8.12% (inactive).
Take `FC(F)(F)c1cccc(NC(=S)Nc2cccc(Cl)c2)c1`: the inhibition was 1.44% (inactive).
The value for `Clc1ncn(CCOc2ccccc2)c1Cl` was -16.2% (inactive); that for `COC(=O)Cc1ccc(N(Cc2ccccc2F)S(=O)(=O)c2ccc(Br)cc2)cc1` was 9.28% (inactive).
With `COc1ccc(C(=O)NC(=S)N2CCCCC2c2cccnc2)cc1OC` (stereo unspecified), the inhibition is -4.75% (inactive).
With `CCS(=O)(=O)N1Cc2ccccc2CC1C(=O)Nc1nc2ccc(F)cc2s1` (stereo unspecified) the figure was 99.4% (active); with `O=C(Nc1ccccc1C(=O)N1CCCCC1)c1ccco1`, -5.5% (inactive).
The value for `Cc1ccc2cccc(OCCCOc3ccccc3CO)c2n1` was 25.2% (inactive); that for `CCn1c(CNc2ccc(OC)cc2)nnc1SCC(=O)c1ccc(OC)cc1` was -15.6% (active); that for `O=C(Oc1cccnc1)c1cc2ccccc2oc1=O` was 1.26% (inactive).
With `COc1ccc(Nc2nnc(C)c3ccccc23)cc1` the figure was 106% (active).
As to `COc1ccc(-c2cc(C(F)(F)F)nc(SCCC(=O)NCc3ccco3)n2)cc1`, the inhibition is 25.3% (active).
Regarding `Cc1ccc(NNC(=O)c2cccs2)cc1Cl`, the inhibition was 22.1% (inactive).
The value for `CCOc1cc(C(=S)N2CCOCC2)ccc1OS(=O)(=O)c1ccc(Br)cc1` was 1.09% (inactive); that for `CC(=O)Nc1ccc(NC(=O)COc2ccccc2C(=O)Nc2cccc(Cl)c2Cl)cc1` was 12.3% (inactive); that for `O=C(c1cccs1)N(C(=O)c1cccs1)c1ccccn1` was 39.7% (inactive).
The value for `CN(Cc1ccc(F)cc1Cl)S(=O)(=O)c1cccs1` was 39.1% (inactive).
`Cc1cc(=O)oc2c3c(cc(OCC(=O)NCc4ccccn4)c12)OC(C)(C)CC3`: the inhibition was -3.65% (inactive).
